Several values for one entry are separate records, joined by “and”; a condition that tells them apart may be missing. Equal entries are not always repeated. In all, about 220,000 compounds went through this assay and about 2,000 (0.91%) were called active. Inconclusive results (about 2%) are left out. Cut-off read from the data, not from the text of the source: inconclusive = inhibition above about 80% without an active follow-up result; inactive = below that; test concentration not stated here. These entries were drawn from the full list. Results with a measured potency or affinity are listed apart.
experiment: M. tuberculosis H37Rv growth inhibitors, H37Rv strain (AID 1626); settings: active compounds read high, concentration not given here;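 note: bacteria incubated seven days before Alamar blue readout; 0% = bacteria only wells and 100% = bacteria with antibiotic wells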

SMILES | inhibition
Cc1ccc(C(NC(=O)c2ccccc2)C(Cl)(Cl)Cl)cc1 (configuration not stated) | 5.19% (inactive)
CC(=O)NC(O)C(=O)c1ccccc1 (configuration not stated) | 3.23% (inactive)
O=Cc1cn(CC(=O)NCC2CCCO2)c2ccccc12 (configuration not stated) | 2.23% (inactive)
Cc1occc1-c1nnc(SCC(=O)NC2CCCC2)n1-c1ccccc1 | 2.16% (inactive)
CC(C)(C)C(=O)CSc1ncnc2c1cnn2-c1ccccc1 | 9.82% (inactive)
CC(=O)CSc1ncnc2c1cnn2-c1ccccc1 | -1.25% (inactive)
CCOC(=O)CNC(=O)CSc1ncnc2c1cnn2-c1ccc(Cl)cc1 | 14.2% (inactive)
NC(=O)CSc1ncnc2c1cnn2Cc1ccccc1 | -0.76% (inactive)
CCN(CC)C(=O)CSc1ncnc2c1cnn2Cc1ccccc1 | -79.5% (inactive)
CCOC(=O)Cn1cnc2c(cnn2-c2ccc(Cl)cc2)c1=O | -3.87% (inactive)
CNC(=O)CSc1ncnc2c1cnn2-c1ccccc1 | -3.44% (inactive)
CCOC(=O)CC(=O)CSc1ncnc2c1cnn2-c1ccccc1 | -1.22% (inactive)
COc1ccc(Cc2nnc(SCC(=O)N3CCCCC3)o2)cc1 | 3.26% (inactive)
O=C1N(Cc2cccnc2)C[C@@H]2C[C@@H](c3cccc(C(F)(F)F)c3)N3CCC[C@@]123 | 2.57% (inactive)
CCCCOc1nc2ccccc2nc1C(C#N)S(=O)(=O)c1ccccc1 (configuration not stated) | -4.72% (inactive)
CN(c1ccc(OCC(=O)OCC(=O)NCc2ccco2)cc1)S(=O)(=O)c1ccc2ccccc2c1 | -0.25% (inactive)
COc1ccccc1C(=O)C1CCCN(C(=O)c2snnc2C)C1 (configuration not stated) | -0.23% (inactive)
Cc1ccc(SCC(=O)NCCSCc2ccccc2)cc1 | 7.41% (inactive)
Cc1ccc(-n2ncc3c(SCC(=O)Nc4cc(C)on4)ncnc32)c(C)c1 | 0.2% (inactive)
CCOC(=O)CNC(=O)CSc1ncnc2c1cnn2-c1ccc(OC)cc1 | 14.6% (inactive)
CSc1ncnc2c1cnn2-c1ccc(C)cc1C | 11.1% (inactive)

SMILES | inhibition
CCOC(=O)CNC(=O)CSc1ncnc2c1cnn2-c1ccc(C)cc1 | -3.46% (inactive)
COCc1cc(C)nc(Nc2ccc(C)c(C)c2)c1C#N | -2.04% (inactive)
CC1=C(C(=O)Nc2ccccc2)C(c2ccco2)NC(=O)N1 (configuration not stated) | -10.5% (inactive)
COc1cc(NC(=O)CN2C(=O)NC(C)(c3ccccc3)C2=O)c(C)cc1[N+](=O)[O-] (configuration not stated) | 3.59% (inactive)
Cc1cc(C)n2c(SC/C(O)=C(\C#N)c3nc4ccccc4[nH]3)nnc2n1 | -3.82% (inactive)
COc1ccc(C(=O)NCC2CCCO2)cc1OC (configuration not stated) | -3.63% (inactive)
c1ccc(CN(CC2=NCCN2)c2ccccc2)cc1 | -7.61% (inactive) and -7.26% (inactive)
CC(COc1ccccc1Cc1ccccc1)N1CCCCC1 (configuration not stated) | 1.05% (inactive)
CCOc1cc(N2CCOCC2)c(OCC)cc1NC(=O)c1ccc2ccccc2n1 | 7.27% (inactive)
CCNc1nc(CN2CCCCC2)nc2scc(-c3ccccc3)c12 | 10.7% (inactive)
CN(Cc1ccccc1)c1nc(CN2CCOCC2)nc2scc(-c3ccccc3)c12 | 38.4% (inactive)
c1csc(-c2csc3nc(CN4CCOCC4)nc(NCc4ccc5c(c4)OCO5)c23)c1 | -6.15% (inactive)
NC(=O)C1CC(O)CN1c1nc(CN2CCOCC2)nc2scc(-c3ccccc3)c12 (configuration not stated) | -8.45% (inactive)
CC/C(=N\Nc1ccccc1)c1c(O)n(-c2ccccc2)c(=O)[nH]c1=O | 47.3% (inactive)
C[C@H](NC(=O)c1nc[nH]c1C(=O)N[C@H](C)c1ccccc1)C(=O)OCc1ccccc1 | 2.36% (inactive)
CNC(=O)c1[nH]cnc1C(=O)N[C@@H](C)C(=O)OCc1ccccc1 | -1.09% (inactive)
Cc1cccc(NC(=O)c2nc[nH]c2C(=O)N[C@@H](Cc2ccccc2)C(=O)OCc2ccccc2)c1 | -0.81% (inactive)
Cc1cccc(NC(=O)c2nc[nH]c2C(=O)N[C@@H](CC(C)C)C(=O)OC(C)(C)C)c1 | 39% (inactive)
Cc1cccc(NC(=O)c2nc[nH]c2C(=O)N[C@@H](C)C(=O)OC(C)(C)C)c1 | 80% (inactive)
C[C@H](NC(=O)c1[nH]cnc1C(=O)Nc1ccc(Cl)cc1)C(=O)OC(C)(C)C | 52.4% (inactive)
COc1ccccc1-n1c(SCC(=O)Nc2ccccc2C)nc(O)cc1=O | -5.47% (inactive)

SMILES | inhibition
NNC(=O)[C@H]1C[C@@H]1c1ccccc1 | -1.45% (inactive)
Cc1ccc(SC(C)c2nc(-c3ccncc3)no2)cc1 (configuration not stated) | 3.66% (inactive)
O=C(Cc1ccc(Cl)c(Cl)c1)Nc1ccc2[nH]c(=O)[nH]c2c1 | -1.82% (inactive)
Clc1ccc(C(c2ccccc2)N2CCNCC2)cc1 (configuration not stated) | 0.35% (inactive)
COc1cc(/C=C/C(=O)O)ccc1O | -3.73% (inactive)
CCOc1cc(/C=C/c2ccc3cccc([N+](=O)[O-])c3n2)ccc1O | -4.71% (inactive)
Cc1ccc(NC(=S)N(Cc2ccccc2)C(C)C)cc1 | -1.3% (inactive)
CCCc1cc(=O)[nH]c(SCC(=O)Nc2ccc3c(c2)CCC3)n1 | 7.3% (inactive)
CCC(C)c1c(O)nc(SCC(=O)Nc2ccccc2)[nH]c1=O (configuration not stated) | -5.09% (inactive)
Nc1cc(=O)[nH]c(SCC(=O)Nc2ccc3c(c2)CCC3)n1 | 4.78% (inactive)
O=C(CSc1nc(O)cc(=O)[nH]1)Nc1ccc2c(c1)CCC2 | 6.46% (inactive)
CCN(CC)C(=O)C(=O)Nc1ccc(Oc2ccccc2)cc1 | 14.4% (inactive)
COc1cccc(CNCCc2c[nH]c3ccccc23)c1OCc1ccc(F)cc1 | 28.9% (inactive)
COc1cccc(CNCCc2c[nH]c3ccccc23)c1OCc1ccccc1 | 52.7% (inactive)
COc1cc(CNCCCCO)ccc1OCc1ccccc1F | 0.63% (inactive)
CCNCc1ccc(OCc2ccccc2F)c(OC)c1 | 6.78% (inactive)
O=C(NCCc1ccccc1)C1CC(=O)N(C2CCCCCC2)C1 (configuration not stated) | -3.62% (inactive)
COC(=O)C1=C(c2ccccc2)C[C@@H]2CC[C@H]1N2C(=O)NCC1CC1 | -3.96% (inactive)
O=C(OCc1ccc(Cl)cc1)c1cnccn1 | 13.5% (inactive)
COC(=O)c1ccc(COC(=O)c2cnccn2)cc1 | 16.3% (inactive)

— PubChem BioAssay AID1626 (SRMLSC, 2009)
